Measurements published in PubChem BioAssay AID504462 (Sanford-Burnham Center for Chemical Genomics, 2011).
Hit rate of the full screen: of about 340,000 compounds, about 1,700 (0.5%) were called active. This is one part of a sample in which actives are shown more often than they occur. Unmarked numbers belong to inactive results. Cut-off read from the data, not from the text of the source: active = inhibition above about 40%; inactive = the rest.

Target: Cysteine protease ATG4B (Homo sapiens) (UniProt Q9Y4P1)
Sequence (Q9Y4P1 whole entry, looked up): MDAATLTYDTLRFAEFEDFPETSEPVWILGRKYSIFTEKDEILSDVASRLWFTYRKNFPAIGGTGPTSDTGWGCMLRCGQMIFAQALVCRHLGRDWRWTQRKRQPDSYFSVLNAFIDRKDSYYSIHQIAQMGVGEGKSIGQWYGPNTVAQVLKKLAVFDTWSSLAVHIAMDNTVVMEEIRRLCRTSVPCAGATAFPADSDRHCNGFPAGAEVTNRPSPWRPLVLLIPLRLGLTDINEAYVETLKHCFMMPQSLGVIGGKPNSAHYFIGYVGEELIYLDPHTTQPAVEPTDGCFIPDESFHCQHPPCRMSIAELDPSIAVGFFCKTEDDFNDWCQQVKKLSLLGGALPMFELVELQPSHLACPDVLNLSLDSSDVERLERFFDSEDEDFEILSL
Test: blockers of ATG4B cysteine protease activity – biochemical, fluorescence, uHTS, primary screen (AID 504462)
Conditions: ATG4B cleavage of LC3-PLA2, NBD-HPC fluorescence, 1 h; at 8.33 µM; active compounds read high

Compound	inhibition
CC1CN(Cc2ccccc2)C(=S)NC1=O (stereo unspecified)	-11%
CCc1ccc2c(c1)C(c1ccc([N+](=O)[O-])cc1)=NNC(c1ccccc1)=N2	61% (active)
CC1=C/C(=N\S(=O)(=O)c2ccccc2)C(C(C)C)=CC1=O	66% (active)
CCn1c(SCC(=O)N/N=C/C=C/c2ccccc2[N+](=O)[O-])nnc1-c1ccccc1	1.16%
CCOCC(=O)Nc1ncc(S(=O)(=O)c2ccc([N+](=O)[O-])cc2)s1	-0.99%
FC(F)(F)c1cccc(NC(=S)Nc2cccc(Cl)c2)c1	44.3% (active)
O=C(O)c1ccc(S(=O)(=O)N2CCOCC2)o1	0.56%
O=C(Nc1cccc2c1CCCC2)c1ccc(F)cc1	9.34%
Cc1cc(NC(=O)c2ccco2)c(=O)n(Cc2c(F)cccc2Cl)c1	4.88%
COc1nc(NC2CCCCC2)nc(N2CCCCCC2)n1	15.7%
Cc1ccccc1-n1c(C)cc(/C=C2\NC(=O)NC2=O)c1C	-2.07%
CCCC1=Nc2cc(C(=O)NCCN3CCCC3)ccc2Sc2ccccc21	3.01%
O=C(CN(C(=O)c1csnn1)c1ccc(Br)cc1)NC1CCCC1	-4.03%
CC(=O)NC(NC(=S)Nc1c(C)n(C)n(-c2ccccc2)c1=O)C(Cl)(Cl)Cl (stereo unspecified)	-9.32%
COc1ccc(CNC(=O)C2CCN(S(=O)(=O)c3ccc(SC)cc3)CC2)cc1	-7.7%
COc1ccc(C(=O)NC(C)Cn2nc(C)cc2C)cc1OC1CCN(C(C)=O)CC1 (stereo unspecified)	3.85%
O=C(c1ccc(CSc2ccccc2)cc1)N1CCCCCC1	15.3%
COc1ccc(S(=O)(=O)/N=C2\C=C(NS(=O)(=O)c3ccccc3)C(=O)c3ccccc32)cc1	-24.5%
O=C(O)CCn1c(SCc2cc(=O)n3ccccc3n2)nc2ccsc2c1=O	-6.86%
Cc1ccc(C(=O)Nc2c(C#N)c(C)c(C)n2Cc2ccccc2)cc1	15.5%
Cc1ccc(-c2csc(-c3c[nH]c4ccccc34)n2)cc1	4.81%

Compound	inhibition
O=C1C(=O)N(CC2COc3ccccc3O2)c2ccccc21 (stereo unspecified)	72.1% (active)
Cc1c(Cl)c([N+](=O)[O-])nn1CCCC(=O)Nc1cc(Cl)ccc1Cl	63.1% (active)
Nc1c(Cl)cc(S(N)(=O)=O)cc1S(N)(=O)=O	3.68%
N#Cc1ccc(Oc2cc(C(F)(F)F)nc(-c3ccccn3)n2)cc1	-10.2%
CS(=O)(=O)C1=NN2C(=N)/C(=C\c3ccc(OCCOc4ccccc4)cc3)C(=O)N=C2S1	-1.7%
CN1C(=O)[C@H]2[C@@H](C3CC3)N3C(=O)CN(Cc4ccccc4)C(=O)[C@@]3(C)[C@H]2C1=O	0.76%
COc1ccc(/C=C2\N=C3CCCN3C2=O)cc1	0.67%
COc1ccccc1CCNC(=O)CSc1nnc2ccc(-c3cccnc3)nn12	0.74%
CC1(C)CC(=O)C=C(NCCCN2CCCC2=O)C1	2.66%
CCCN1C2CCCC1CC(NC(=O)c1cccc(OC)c1)C2 (stereo unspecified)	-4.61%
C[C@H](CO)N1C[C@H](C)[C@@H](CN(C)S(=O)(=O)c2ccc(F)cc2)Oc2c(NC(=O)Nc3ccccc3)cccc2C1=O	-16.4%
C/C(=N\NC(=O)CSc1nc2ccccc2c(=O)n1-c1ccccc1C)c1cccs1	8.49%
CC(=O)c1cnc(-c2ccccc2)s1	-11.9%
Cc1ccccc1/C=C\c1nc(O)c([N+](=O)[O-])c(=O)[nH]1	4.7%
CSc1nc(-c2ccco2)nn1C(=O)c1ccccc1Cl	0.74%
CC12c3ccccc3C(c3ccccc31)C1C(=O)N(Cc3cccnc3)C(=O)C12 (stereo unspecified)	-4.51%
O=c1c2sccc2nc(SCc2cc(=O)n3ccccc3n2)n1-c1ccc(Br)cc1	47.5% (active)
O=C(NCC1COc2ccccc2O1)C1(c2ccccc2)CCCC1 (stereo unspecified)	4.25%
O=C(O)C1C2C=CC(C2)C1C(=O)NCc1ccccc1 (stereo unspecified)	1.32%
COc1ccc(/C=C2\CCc3ccccc3C2=O)c(OC)c1OC	41.9% (active)
O=C(CSc1nnnn1C1CCCC1)Nc1ccc2c(c1)OCCO2	-5.58%

Compound	inhibition
CCC[C@@H]1C[C@@]1(CCC)[C@@H](NC(=O)c1ccccc1)c1ccc(C(=O)OC)cc1	-5.7%
O=C(Nc1cccc(F)c1)NC1CCCc2ccccc21 (stereo unspecified)	72.2% (active)
Cc1c(Cl)c([N+](=O)[O-])nn1Cc1ccc(C(=O)N/N=C\c2cc(Cl)ccc2O)o1	64.3% (active)
CC(=O)Nc1ccc(C(=O)Nc2nc(-c3cc(C)n(Cc4ccccc4)c3C)cs2)cc1	43.1% (active)
CN(Cc1ccc(F)cc1Cl)S(=O)(=O)c1cccs1	11%
O=C1c2ccccc2C(=O)N1CCCc1nc(-c2ccccc2)no1	3.08%
CC(C)(C)OC(=O)NCCCCCC(=O)N/N=C/c1coc2ccccc2c1=O	14.7%
CC(C)c1nc(SCC(=O)Nc2cccc(C(=O)O)c2)c2c3c(sc2n1)CCCC3	68.4% (active)
Cc1cccc(N2O[C@H]3C=CC2CCCC3)n1	-2.38%
CNS(=O)(=O)c1cccc(C(=O)NC2CCCc3ccccc32)c1 (stereo unspecified)	5.31%
COCC(C)n1c(SCC(=O)NC2CCCCC2C)nc2ccccc2c1=O (stereo unspecified)	-0.82%
O=C(COC(=O)c1cc2c(s1)CCCC2)NCc1ccccc1Cl	40.4% (active)
ClC1(Cl)CC1CSc1ncn[nH]1 (stereo unspecified)	-3.17%
CC(C)CNc1ncnc2c1cnn2Cc1ccc(Cl)cc1	-1.96%
CCOC(=O)c1ccc(NNC(C)=O)c([N+](=O)[O-])c1	-7.65%
O=C(Nc1cccc(F)c1)NC1CCCCCCC1	14.1%
Cc1cccc(C=CC(=O)c2ccc(Cl)cc2)c1	-4.71%
C=CCC1(CC=C)CCCN1C(=O)c1cc(COc2ccc(-n3cncn3)cc2)on1	7.84%
O=C(NCc1ccccc1)[C@H]1C[C@@H]1[C@H](NP(=O)(c1ccccc1)c1ccccc1)c1ccccc1	55.2% (active)
